The whole screen tested about 360,000 compounds, of which about 7,500 (2.1%) were called active. Roughly 20% stayed inconclusive and do not appear here. The sample as a whole holds a higher share of actives than the screen did. Values without a mark were called inactive. Calls follow the shape of the dose curve; as a rule, active = well fitted inhibition curve with a large enough effect; inconclusive = small, poorly fitted or top-dose-only effect, or effect the other way; inactive = flat fitted curve, though single readings scatter.
% is scaled to controls: 0 for no effect and ±100 for the full control effect; potency is read from the fitted curve at half-maximal effect.

The nature of this experiment: Nrf2 qHTS screen for inhibitors. Also: nearly all actives have a fitted effect of over 60% in size. The conditions noted are these: A549 ARE-Fluc reporter, luciferase luminescence, 18-24 h; series mostly up to 46 µM; activity change, negative = inhibition: at the top concentration. In a few lines:
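Quantitative HTS in A549 cells stably bearing an antioxidant response element-firefly luciferase construct. Inhibition of Nrf2-driven transcription was scored by luminescence after 18-24 h of compound exposure at 37 °C.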
Regarding `O=C(NCCCO)c1nn(-c2ccc(Cl)cc2)nc1CO`, the “activity change, negative = inhibition” value was -0.928%. On the same count and under the same terms, as for `CCOc1ccc2nc(NC(=O)c3cc([N+](=O)[O-])ccc3N3CCOCC3)sc2c1`, the figure is -23.6%; as for `O=C(Nc1ccc(OC(F)(F)F)cc1)C1CCCN(S(=O)(=O)c2ccc(Br)s2)C1` (centres undefined), -12.6%.

With `COc1cc2c(cc1OC)C(c1ccncc1)CC(=O)N2` (centres undefined), the “activity change, negative = inhibition” value is 9.55%. With `O=C(CC(=O)c1cccnc1)c1ccccc1`, the “activity change, negative = inhibition” value was 3.55%. On the same count and under the same terms, the figure for `CCC1([N+](=O)[O-])COC(c2ccc(C)cc2)OC1` (centres undefined) is 8.27%. Still for that read-out and setting: as for `CCOC(=O)c1cccc(NS(=O)(=O)c2c(C(=O)N3CCCCCC3)c(C)n(C)c2C)c1`, the figure is 5.58%. Same read-out and setting: the figure for `COC(=O)c1cccc(N2C(=O)C3C4C=CC(CC4)C3C2=O)c1` (centres undefined) is 0.177%.

With `CCCc1nc2c(c(=O)c3ccccc3n2C)c(=O)n1C1CCCCCC1`, the Potency was 23.1 µM (active).

In the case of `Cn1c(Cc2cccc3ccccc23)nnc1SCC(=O)N1CCN(c2cccc(Cl)c2)CC1`, the Potency was 10.3 µM (active). In the case of `Cc1ccc(N2CC(C(=O)Nc3ccc(S(=O)(=O)N4CCCC4)cc3)CC2=O)cc1C` (centres undefined), the “activity change, negative = inhibition” value is -26.7%. On the same count and under the same terms, the figure for `O=C(CNC1CCCCC1)NCC1(c2ccccc2)CCCC1` is 0.664%; for `O=C(CCCC(=O)N1CCN(c2cccc(Cl)c2)CC1)c1ccccc1` it is -13.1%; for `CC1=C(C(N)=O)C(c2ccc(Br)cc2)n2ncnc2N1` (centres undefined) it is -20%. For the compound `Cc1ccc(S(=O)(=O)NC(N)=NCCC[C@@H](NC(=O)CNC(=O)c2ccccc2)C(=O)Nc2cc(C(F)(F)F)ccc2Cl)cc1`, the “activity change, negative = inhibition” value is 4.08%. Consider `O=C1[C@@H](c2ccccc2)[C@@H](c2ccccc2)N1c1cccnc1`, for which the “activity change, negative = inhibition” value was -8.38%. Still for that read-out and setting: the figure for `CC(C)Oc1ccc(CCC(=O)NNC(=S)NCc2ccccc2)cc1` is -0.796%.

As to `Cc1ccc(CNc2ncnc3cc(-c4ccc5c(c4)OCO5)ccc23)o1`, the “activity change, negative = inhibition” value is 4.57%.

Regarding `COc1ccc(-c2cc(-c3nc(-c4cc(OC)c(OC)c(OC)c4)no3)[nH]n2)c(OC)c1`, the “activity change, negative = inhibition” value is -8.11%. As to `Cc1ccc(C(CC(=O)O)NC(=O)c2ccc(S(=O)(=O)N3CCCC3)cc2)cc1` (centres undefined), the “activity change, negative = inhibition” value was 0.991%. On the same count and under the same terms, the figure for `CC(=O)c1ccccc1NC(=O)C1CC(=O)N(c2ccc3c(c2)OCCO3)C1` (centres undefined) is 15.8%; for `COc1ccc(CCNC(=O)CSc2nc3[nH]ncc3c(=O)n2-c2cccc(C(F)(F)F)c2)cc1OC` it is -14.3%. On the same count and under the same terms, as for `CCOc1ccc(NC(=O)c2cn(C3CCCCC3)c(=O)c3c2c2ccccc2n3C)cc1`, the figure is 13%. With `CC(C)(C)Nc1nc(-c2ccccn2)nc2ccccc12`, the Potency is 20.6 µM (active).

With `Cc1c(Cl)cccc1-c1ccc(CNCCCSc2nnnn2C)o1`, the “activity change, negative = inhibition” value is -9.22%. On to `CC(C)N(C(=O)CSc1nc(COc2ccccc2)nc2ccccc12)C(C)C`, for which the “activity change, negative = inhibition” value is -10.9%. Regarding `CC(=O)c1c(C)[nH]c(C(=O)OCC(=O)NCCC(C)C)c1C`, the Potency was 11.6 µM (active). On to `Cn1c(=O)c2c(nc(NCCc3ccccc3)n2Cc2ccccc2)n(C)c1=O`, for which the Potency is 14.6 µM (active). For the compound `CC(=O)Nc1ccc(NC(=O)COc2ncnc3ccccc23)cc1`, the “activity change, negative = inhibition” value is 2.36%. With `CC1=CC(C)(C)N(C(=O)CSc2nnc(-c3ccccc3)o2)c2ccc(C)cc21`, the Potency was 25.9 µM (active).

For `COc1ccc(C(=O)NC2CC(C)(C)Cc3c2cnn3-c2ccccc2C)o1` (centres undefined), the “activity change, negative = inhibition” value was 13.2%.

On to `CCN1CCN(CCCNC(=O)c2ccc3c(c2)sc2nc(-c4ccc(OC)cc4)cn23)CC1`, for which the “activity change, negative = inhibition” value is -26%. Still for that read-out and setting: as for `COc1ccc(COC(=O)c2ccc(Cl)c(S(=O)(=O)N3CCOCC3)c2)cc1F`, the figure is -8.75%. On the same count and under the same terms, as for `Cc1ccc(OC(=O)CSc2nnc(-c3cccs3)o2)cc1`, the figure is 1.89%. Take `COc1ccc(OC)c(NC(=O)CN2CCCN(Cc3cc(C)ccc3C)S2(=O)=O)c1`: the “activity change, negative = inhibition” value is 13%.

On to `COc1cccc(NS(=O)(=O)c2ccc(-c3coc(C)n3)cc2)c1`, for which the “activity change, negative = inhibition” value was -27.9%. For the compound `COc1ccc(C2=NC(c3ccncc3)=Nc3ccc(Br)cc3N2)cc1`, the “activity change, negative = inhibition” value was -17.2%. Still for that read-out and setting: as for `CCOc1ccc(N(CC(=O)NC2CCCCCC2)S(=O)(=O)c2c(C)[nH]c(=O)[nH]c2=O)cc1`, the figure is -13.3%. With `COC(=O)[C@]1(Cc2ccccc2)N[C@H](CN(C)S(=O)(=O)c2ccc(OC(F)(F)F)cc2)[C@@H]2C(=O)N(C)C(=O)[C@@H]21`, the “activity change, negative = inhibition” value is -14.7%. Same read-out and setting: the figure for `COc1cccc(CN2CCc3nc(SCC(=O)Nc4ccccc4)[nH]c(=O)c3C2)c1` is -1.53%; for `O=[N+]([O-])c1cc(Br)c(O)c(/C=N/Nc2nc3ccccc3s2)c1` it is 14.3%.

In the case of `O=C(CCC(=O)N1CCN(S(=O)(=O)c2ccc(Cl)cc2)CC1)NCc1cccc(C(F)(F)F)c1`, the Potency was 8.2 µM (active). For `Cc1nc(SCC(=O)NC2CCCCC2C)c(C#N)c(C)c1C` (centres undefined), the “activity change, negative = inhibition” value was 16.3%.

As for `CCCSc1ccc([C@H]2N[C@@](Cc3ccccc3)(C(=O)OC)[C@H]3C(=O)N(C)C(=O)[C@@H]23)cc1`, the “activity change, negative = inhibition” value was -4.83%. Same read-out and setting: as for `CCN(CCCNC(=O)CSc1cc(=O)n(C)c2cc(Cl)ccc12)c1cccc(C)c1`, the figure is 0.522%.

As for `CC(C)(C)c1cc(C(=O)N/N=C/c2ccc([N+](=O)[O-])s2)n[nH]1`, the Potency was 20.6 µM (active). Regarding `CC(=O)N1c2ccc(S(=O)(=O)N3CCCC(C(=O)NCc4ccc(Cl)cc4)C3)cc2CC1C` (centres undefined), the Potency was 8.2 µM (active). As to `COc1cccc(CNS(=O)(=O)c2ccc3c(c2)CC(C)N3C(=O)C2CCC2)c1` (centres undefined), the Potency was 11.6 µM (active). As to `COc1cc(/C=N/Nc2nc3ccccc3s2)ccc1O`, the “activity change, negative = inhibition” value is -1.56%.
